According to PubChem BioAssay (EPA / NIEHS):
A structure can be active in one record and inactive in another. Active and inactive are the calls of the source. The calls were made as follows: active = hit-call score of the fitted dose curve at least 0.9, where 1 is the maximum; inactive = score below 0.9.

Assays:
[1] = ATG_PXRE_CIS: Attagene CIS-FACTORIAL HepG2 Assay for human Pregnane X Receptor Element (PXRE) (AID 2282957); details: HepG2 Attagene CIS-FACTORIAL PXRE reporter, mRNA; actives raise or lower the signal
In short: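 Cis-element reporter mRNA in human hepatoma HepG2 cells is measured 24 h post-dosing by RT-PCR, primer-extension labeling and capillary electrophoresis; gain or loss of signal is fitted relative to DMSO.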

[2] = ATG_PPRE_CIS: Attagene CIS-FACTORIAL HepG2 Assay for human Peroxisome Proliferator-activated Response Element (PPRE) (AID 2282958); details: HepG2 PPRE cis-element reporter, Attagene transcription factor profiling; actives raise or lower the signal
In short: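 Multiplexed reporter transcription units under cis-regulatory promoters were transfected into HepG2 cells to capture endogenous factor activity. A 24 h incubation preceded RNA isolation and fluorescent RT-PCR fragment analysis.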

[3] = ATG_RORE_CIS: Attagene CIS-FACTORIAL HepG2 Assay for human RAR-related Orphan Receptor Element (RORE) (AID 2282959); details: HepG2 Attagene cis-factorial RORE reporter, mRNA; actives raise or lower the signal
In short: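 Fluorescence intensity of reporter-specific cDNA fragments, separated by capillary electrophoresis, gives the signal. Source: HepG2 liver cells transiently transfected with cis-element reporters and exposed 24 h; DMSO-normalized bidirectional fit.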

[4] = ATG_Sox_CIS: Attagene CIS-FACTORIAL HepG2 Assay for human SRY-box transcription factor (SOX) (AID 2282960); details: HepG2 Attagene cis-factorial SOX reporter, mRNA; actives raise or lower the signal
In short: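 After 24 h of chemical treatment, transfected HepG2 reporter cells are lysed for total RNA. Transcript levels come from RT-PCR with labelled primer extension and capillary electrophoresis, analysed bidirectionally versus DMSO.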

[5] = target: Transcription factor Sp1 (Homo sapiens) (UniProt P08047); assay: ATG_Sp1_CIS: Attagene CIS-FACTORIAL HepG2 Assay for human Specificity Protein 1 (Sp1) (AID 2282961); details: HepG2 Sp1 cis-reporter transcription, actives raise or lower the signal
Transcription factor Sp1 (Homo sapiens), sequence (P08047 whole entry, looked up): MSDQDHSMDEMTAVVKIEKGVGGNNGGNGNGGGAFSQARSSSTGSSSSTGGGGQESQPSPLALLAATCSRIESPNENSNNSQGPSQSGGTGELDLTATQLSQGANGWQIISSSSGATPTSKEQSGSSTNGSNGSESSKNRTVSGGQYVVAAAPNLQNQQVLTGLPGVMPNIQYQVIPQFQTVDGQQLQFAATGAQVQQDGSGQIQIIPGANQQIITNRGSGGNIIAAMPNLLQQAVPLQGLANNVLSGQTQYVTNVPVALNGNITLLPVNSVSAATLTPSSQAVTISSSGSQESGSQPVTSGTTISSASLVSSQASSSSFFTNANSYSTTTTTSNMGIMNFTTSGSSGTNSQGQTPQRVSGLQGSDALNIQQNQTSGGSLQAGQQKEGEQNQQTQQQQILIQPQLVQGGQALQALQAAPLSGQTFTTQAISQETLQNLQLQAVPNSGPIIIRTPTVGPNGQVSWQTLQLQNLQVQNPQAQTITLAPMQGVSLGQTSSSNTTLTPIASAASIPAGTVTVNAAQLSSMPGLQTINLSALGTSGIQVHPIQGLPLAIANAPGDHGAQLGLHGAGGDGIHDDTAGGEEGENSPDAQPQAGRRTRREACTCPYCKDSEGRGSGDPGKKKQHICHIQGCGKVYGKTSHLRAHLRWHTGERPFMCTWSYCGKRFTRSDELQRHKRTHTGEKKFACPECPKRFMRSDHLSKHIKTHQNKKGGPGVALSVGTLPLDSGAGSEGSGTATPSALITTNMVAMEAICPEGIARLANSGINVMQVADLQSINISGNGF
In short: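 Sp1-driven reporter mRNA, read as capillary electrophoresis fluorescence after RT-PCR, in transiently transfected HepG2 cells dosed for 24 h; signal change in either direction relative to DMSO.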

[6] = ATG_SREBP_CIS: Attagene CIS-FACTORIAL HepG2 Assay for human Sterol Regulatory Element Binding (SREBP) (AID 2282962); details: HepG2 Attagene cis-factorial SREBP reporter, mRNA; actives raise or lower the signal
In short: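 mRNA induction of transfected cis-promoter reporters in HepG2 cells, 24 h post-dose. Detection: RT-PCR with 6-FAM-labelled products, HpaI digest, capillary electrophoresis. DMSO served as negative control and baseline.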

[7] = target: Signal transducer and activator of transcription 3 (Homo sapiens) (UniProt P40763); assay: ATG_STAT3_CIS: Attagene CIS-FACTORIAL HepG2 Assay for human Signal Transducer and Activator of Transcription 3 (STAT3) (AID 2282963); details: HepG2, Attagene cis-factorial STAT3 reporter transcription; actives raise or lower the signal
Signal transducer and activator of transcription 3 (Homo sapiens), sequence (P40763 whole entry, looked up): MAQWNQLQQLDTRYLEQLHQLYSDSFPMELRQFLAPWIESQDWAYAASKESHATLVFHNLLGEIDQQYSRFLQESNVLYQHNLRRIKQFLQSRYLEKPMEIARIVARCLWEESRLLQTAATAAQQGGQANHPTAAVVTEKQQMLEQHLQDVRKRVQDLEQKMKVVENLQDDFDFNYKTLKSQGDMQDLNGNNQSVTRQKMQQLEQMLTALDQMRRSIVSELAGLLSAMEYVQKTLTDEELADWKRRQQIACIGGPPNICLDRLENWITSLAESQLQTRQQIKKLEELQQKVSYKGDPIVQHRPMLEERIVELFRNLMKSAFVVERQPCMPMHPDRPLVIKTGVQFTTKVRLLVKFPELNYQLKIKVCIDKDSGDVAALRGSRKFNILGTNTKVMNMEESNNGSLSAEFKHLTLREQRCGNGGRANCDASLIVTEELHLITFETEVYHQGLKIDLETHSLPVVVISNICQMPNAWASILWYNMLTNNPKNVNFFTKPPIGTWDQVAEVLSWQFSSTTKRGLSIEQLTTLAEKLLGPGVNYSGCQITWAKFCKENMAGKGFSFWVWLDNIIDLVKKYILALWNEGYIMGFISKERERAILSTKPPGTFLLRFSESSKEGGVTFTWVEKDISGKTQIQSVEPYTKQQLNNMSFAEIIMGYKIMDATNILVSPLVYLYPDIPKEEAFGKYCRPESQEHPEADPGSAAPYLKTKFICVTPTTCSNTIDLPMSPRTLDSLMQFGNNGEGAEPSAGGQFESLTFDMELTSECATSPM
In short: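 Transcript-level reporter assay. HepG2 transient MRTU transfection, 24 h exposure, fluorescence detection after RT-PCR and CE; DMSO baseline.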

[8] = ATG_TA_CIS: Attagene CIS-FACTORIAL HepG2 Assay for human TA Basal Promoter (AID 2282964); details: HepG2 Attagene CIS-factorial TA basal promoter reporter; actives raise or lower the signal
In short: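 Background internal-marker endpoint from a 52-component HepG2 cis-reporter panel. Cells treated 24 h; reporter transcripts quantified via RT-PCR and CE fluorescence against DMSO baseline.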

[9] = ATG_TCF_b_cat_CIS: Attagene CIS-FACTORIAL HepG2 Assay for human T-Cell-Factor with beta-catenin (TCF/b-cat) (AID 2282965); details: HepG2 TCF/beta-catenin cis-reporter transcription, actives raise or lower the signal
In short: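 HepG2 cells transiently transfected with multiple cis-promoter-regulated reporter transcription units, so endogenous transcription factor activity is measured. Reporter mRNA read 24 hours after dosing by RT-PCR, fluorescent labelling and capillary electrophoresis; bidirectional fitting against DMSO.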

Row | SMILES | AC50 [1] | outcome [2] | outcome [3] | outcome [4] | AC50 [5] | outcome [6] | outcome [7] | outcome [8] | outcome [9] | outcome [1] | outcome [5] | AC50 [9] | AC50 [2] | AC50 [8] | AC50 [3] | AC50 [6]
1 | CC(C)c1nnc2ccc(-c3ocnc3-c3cc(F)ccc3F)cn12 | 26.5 µM (active) | inactive | inactive | inactive | 125 µM (active) | inactive | inactive | inactive | inactive |  |  |  |  |  |  | 
2 | FC(F)(F)COC(OCC(F)(F)F)OCC(F)(F)F |  | inactive | inactive | inactive |  | inactive | inactive | inactive | inactive | inactive | inactive |  |  |  |  | 
3 | FC(F)=C(F)C(F)(F)C(F)(F)C(F)(F)C(F)(F)C(F)(F)C(F)(F)F |  | inactive | inactive | inactive |  |  | inactive | inactive | inactive | inactive | inactive | 234 µM (active) |  |  |  | 
4 | CCCCN1C(=O)[C@@H]([C@H](O)C2CCCCC2)NC(=O)C12CCN(Cc1ccc(Oc3ccc(C(=O)O)cc3)cc1)CC2 | 93.5 µM (active) |  | inactive | inactive |  |  | inactive |  |  |  | inactive | 52.5 µM (active) | 54 µM (active) | 31.7 µM (active) |  | 
5 | O=c1[nH]cnc2c1ncn2[C@H]1CC[C@@H](CO)O1 |  | inactive | inactive | inactive |  |  | inactive | inactive | inactive | inactive | inactive |  |  |  |  | 
6 | O=C(NO)C1(NS(=O)(=O)c2ccc(Oc3ccc(F)cc3)cc2)CCOCC1 |  | inactive | inactive | inactive |  |  | inactive | inactive | inactive | inactive | inactive |  |  |  |  | 
7 | CC(C)CC(C)O (configuration not stated) |  | inactive | inactive | inactive |  | inactive | inactive | inactive | inactive | inactive | inactive |  |  |  |  | 
8 | CCCOc1ccc(S(=O)(=O)N2CCN(CC)CC2)cc1-c1nc2c(CC)n(Cc3ccccn3)nc2c(=O)[nH]1 | 1.18 µM (active) | inactive |  | inactive |  |  | inactive | inactive |  |  | inactive | 89.8 µM (active) |  |  | 2.63 µM (active) | 
9 | OCc1ccccc1 |  |  | inactive | inactive |  | inactive | inactive | inactive | inactive | inactive | inactive |  |  |  |  | 
10 | S=P(N1CC1)(N1CC1)N1CC1 | 12.1 µM (active) [middle of 4 runs] | inactive | inactive | inactive |  |  | inactive | inactive | inactive |  | inactive |  |  |  |  | 
11 | COCc1nnc(-c2ccc[n+]([O-])c2)n1-c1c(Cl)c(Cl)cc2[nH]c(=O)c(=O)[nH]c12 |  |  | inactive | inactive |  |  | inactive | inactive | inactive | inactive | inactive |  |  |  |  | 
12 | C=CN1CCCC1=O |  | inactive | inactive | inactive |  |  | inactive | inactive | inactive | inactive | inactive |  |  |  |  | 
13 | Cn1c(=O)c2[nH]cnc2n(C)c1=O |  | inactive | inactive | inactive |  |  | inactive | inactive |  | inactive | inactive | 100 µM (active) |  |  |  | 
14 | CCOc1ccc2[nH]cc(C(=O)NCc3ccccc3)c(=O)c2n1 | 26.7 µM (active) | inactive | inactive | inactive |  |  | inactive | inactive | inactive |  | inactive |  |  |  |  | 
15 | NCC(F)(F)C(F)(F)C(F)(F)C(F)(F)F |  | inactive | inactive | inactive |  |  | inactive | inactive | inactive | inactive | inactive |  |  |  |  | 
16 | O=C(O)[C@H](O)[C@@H](O)C(=O)O |  |  | inactive | inactive |  |  | inactive | inactive | inactive | inactive | inactive |  |  |  |  | 
17 | c1ccc(C(O[C@@H]2CCCN(CCc3ccc4c(c3)OCO4)C2)c2ccccc2)cc1 | 0.514 µM (active) | inactive | inactive | inactive |  |  | inactive |  | inactive |  | inactive |  |  | 55.3 µM (active) |  | 
18 | CC1(C)C(=O)N(Cl)C(=O)N1Cl |  |  | inactive | inactive |  |  | inactive | inactive | inactive | inactive | inactive |  |  |  |  | 
19 | NC(=O)N1c2ccccc2C=Cc2ccccc21 | 34.8 µM (active) | inactive | inactive | inactive |  | inactive | inactive | inactive | inactive |  | inactive |  |  |  |  | 
20 | Cc1nccn1-c1ccc(Sc2cccc(C3(C(N)=O)CCOCC3)c2)cc1 |  |  |  | inactive | 2.31 µM (active) |  | inactive | inactive |  | inactive |  | 6.41 µM (active) |  |  | 5.29 µM (active) | 2.08 µM (active)
21 | OC(Cn1cncn1)(Cn1cncn1)c1ccc(F)cc1F |  | inactive | inactive | inactive |  | inactive | inactive | inactive | inactive | inactive | inactive |  |  |  |  | 
22 | Cc1ncc([C@@H](CCCCCCc2ccc3c(n2)NCCC3)CC(=O)O)cn1 | 27.6 µM (active) | inactive | inactive | inactive |  | inactive | inactive | inactive | inactive |  | inactive |  |  |  |  | 
23 | COc1cc2c(c(OC)c1OC)-c1ccc(OC)c(=O)cc1[C@@H](NC(C)=O)CC2 |  |  | inactive | inactive |  |  | inactive | inactive |  | inactive | inactive | 0.348 µM (active) |  |  |  | 
